The values below come from PubChem BioAssay.

Each structure is given as a SMILES string. Active and inactive are the calls of the source.

Assay [1] can be described thus: optical density shifts of acrAB sulA E. coli – strain DRC41, OD650, 48 h, E. coli filamentation inducer project, primary screen (AID 1152).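 Note: E. coli MC1000 strain DRC41 lacking acrAB efflux pump and sulA.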 As to conditions: higher = more signal, called active from +8 up or from −8 down.
Assay [2] can be described thus: probe aLefty1 binding on compound microarray – biochemical, small-molecule microarray, 635/667 nm fluorescence, primary screen (AID 1153).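 Note: score merges spot fluorescence with signal-to-noise ratio from the scanned slide images.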 As to conditions: higher = more signal.
Assay [3] in a line: plasmodial surface anion channel blockers, osmotic lysis – cell-based, P. falciparum Indochina, OD700, 1 h, primary screen (AID 1154). As to conditions: P. falciparum Indochina infected RBC osmotic lysis, higher = more signal, called active from +8 up or from −8 down.
A short description of assay [4]: plasmodial surface anion channel blockers, osmotic lysis – cell-based, P. falciparum Indochina, OD700, 2 h, primary screen (AID 1155).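 Note: lysis reports solute entry through the parasite surface anion channel PSAC.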 As to conditions: P. falciparum Indochina infected erythrocytes, higher = more signal, called active from +8 up or from −8 down.
The nature of assay [5]: changes in parasitized red cell lysis, either direction – P. falciparum Indochina, OD700, 3 h, PSAC antagonist project, primary screen (AID 1156). As to conditions: P. falciparum-infected erythrocytes, osmotic lysis, higher = more signal, called active from +8 up or from −8 down.
Assay [6] can be described thus: plasmodial surface anion channel blockers, osmotic lysis – cell-based, P. falciparum Indochina, OD700, 18 h, primary screen (AID 1157). As to conditions: P. falciparum Indochina infected erythrocytes, osmotic lysis OD700, 18 h; higher = more signal, called active from +8 up or from −8 down.
Assay [7] can be described thus: S6 kinase pathway phospho-S6 level changes – cell-based, A549, cytoblot, luminescence, serum-stimulated, primary screen (AID 1158).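 Note: serum-stimulated A549 lung adenocarcinoma cells; signal is phosphorylated S6 detected by cytoblot immunostaining with HRP secondary.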 As to conditions: 5 h, higher = more signal.
For assay [8], the target named is NADPH oxidase 2 (Homo sapiens) (UniProt P04839). Nature of the assay: compounds shifting NOX2 Amplex Red fluorescence – cell-based, HEK293-NOX2, PMA-stimulated, NOX inhibitor project, primary screen (AID 1159). Note: test concentration not given here. As to conditions: 45 min, higher = more signal, called active from +8 up or from −8 down.
Assay [9] concerns the target NADPH oxidase 4 (Homo sapiens) (UniProt Q9NPH5). Nature of the assay: compounds shifting NOX4 Amplex Red fluorescence – cell-based, HEK293-NOX4, tetracycline-induced, NOX inhibitor project, primary screen (AID 1160). As to conditions: HEK293-NOX4, Amplex Red H2O2 fluorescence, 45 min; higher = more signal, called active from +8 up or from −8 down.
Assay [10] has as its target NADPH oxidase 5 (Homo sapiens) (UniProt Q96PH1). Nature of the assay: compounds shifting NOX5 Amplex Red fluorescence – cell-based, HEK293-NOX5, NOX inhibitor project, primary screen (AID 1161). As to conditions: HEK293-NOX5, ionomycin, 45 min, higher = more signal.
Assay [11] is described as follows: compound effects on lung adenocarcinoma cell viability – A549, calcein-AM fluorescence, 48 h, basal, profiling panel (AID 1162). Note: test concentration not given here. As to conditions: higher = more signal.
Assay [12] in a line: compound effects on differentiated 3T3-L1 adipocyte viability – cell-based, 3T3-L1 adipocytes, calcein-AM fluorescence, 48 h, basal, profiling panel (AID 1163). Note: test concentration not given here. As to conditions: 3T3-L1 adipocytes viability, higher = more signal.
A short description of assay [13]: compound effects on hepatocellular carcinoma cell viability – HepG2, calcein-AM fluorescence, 48 h, basal, profiling panel (AID 1164). Note: test concentration not given here. As to conditions: higher = more signal.
Assay [14] in a line: compound effects on multiple myeloma cell viability – MM1S, calcein-AM fluorescence, 48 h, basal, profiling panel (AID 1165). Note: test concentration not given here. As to conditions: higher = more signal.
The nature of assay [15]: calcein-AM signal in unstimulated myeloma cells – cell-based, calcein-AM fluorescence, 48 h, PK04 Diversity Set, profiling panel (AID 1166).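 Note: cells grown under basal conditions without added stimulus; test concentration not given here.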 As to conditions: RPMI8226 myeloma viability, higher = more signal.
A short description of assay [16]: JC-1 mitochondrial signal, unstimulated HepG2 cells – cell-based, JC-1 fluorescence, 24 h, 100 nL compound, profiling panel (AID 1167). Note: test concentration not given here. As to conditions: HepG2 mitochondrial potential, higher = more signal.
Assay [17] is described as follows: JC-1 mitochondrial signal, unstimulated adipocytes – cell-based, JC-1 fluorescence, 3T3-L1 adipocytes, 24 h, 100 nL compound, profiling panel (AID 1168). Note: test concentration not given here. As to conditions: JC-1 mitochondrial fluorescence, higher = more signal, called active from +8 up or from −8 down.
The nature of assay [18]: JC-1 mitochondrial signal, unstimulated myeloma cells – cell-based, JC-1 fluorescence, RPMI8226, 24 h, 100 nL compound, profiling panel (AID 1169). Note: test concentration not given here. As to conditions: JC-1 mitochondrial potential fluorescence, higher = more signal.
Assay [19] in a line: JC-1 mitochondrial signal, unstimulated MM1S myeloma – cell-based, JC-1 fluorescence, 24 h, 100 nL compound, profiling panel (AID 1170). Note: test concentration not given here. As to conditions: MM1S mitochondrial potential, higher = more signal.
Assay [20] in a line: resazurin metabolic signal in A549 cells – cell-based, resazurin fluorescence, 24 h, PK04 Diversity Set, profiling panel (AID 1171). Note: test concentration not given here. As to conditions: A549 viability, higher = more signal, called active from +8 up or from −8 down. Background: Resazurin is reduced to fluorescent resorufin, in cell work by metabolically active cells.

Sequence of NADPH oxidase 4 (Homo sapiens) (Q9NPH5 whole entry, looked up): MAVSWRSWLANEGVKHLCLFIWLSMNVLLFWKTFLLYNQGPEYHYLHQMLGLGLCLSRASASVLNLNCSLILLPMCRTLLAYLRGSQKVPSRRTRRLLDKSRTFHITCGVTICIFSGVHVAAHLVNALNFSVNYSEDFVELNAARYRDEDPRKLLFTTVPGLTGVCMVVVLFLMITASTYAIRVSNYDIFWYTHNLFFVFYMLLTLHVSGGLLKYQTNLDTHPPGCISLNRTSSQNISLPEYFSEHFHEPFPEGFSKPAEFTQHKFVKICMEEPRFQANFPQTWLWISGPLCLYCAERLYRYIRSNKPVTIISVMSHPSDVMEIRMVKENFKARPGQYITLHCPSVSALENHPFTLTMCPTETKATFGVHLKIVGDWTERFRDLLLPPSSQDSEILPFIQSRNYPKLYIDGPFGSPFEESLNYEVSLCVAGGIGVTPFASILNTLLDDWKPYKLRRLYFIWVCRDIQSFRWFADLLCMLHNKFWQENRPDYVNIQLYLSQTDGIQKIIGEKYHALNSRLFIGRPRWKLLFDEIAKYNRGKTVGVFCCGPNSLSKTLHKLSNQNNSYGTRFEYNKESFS
Sequence of NADPH oxidase 5 (Homo sapiens) (Q96PH1 whole entry, looked up): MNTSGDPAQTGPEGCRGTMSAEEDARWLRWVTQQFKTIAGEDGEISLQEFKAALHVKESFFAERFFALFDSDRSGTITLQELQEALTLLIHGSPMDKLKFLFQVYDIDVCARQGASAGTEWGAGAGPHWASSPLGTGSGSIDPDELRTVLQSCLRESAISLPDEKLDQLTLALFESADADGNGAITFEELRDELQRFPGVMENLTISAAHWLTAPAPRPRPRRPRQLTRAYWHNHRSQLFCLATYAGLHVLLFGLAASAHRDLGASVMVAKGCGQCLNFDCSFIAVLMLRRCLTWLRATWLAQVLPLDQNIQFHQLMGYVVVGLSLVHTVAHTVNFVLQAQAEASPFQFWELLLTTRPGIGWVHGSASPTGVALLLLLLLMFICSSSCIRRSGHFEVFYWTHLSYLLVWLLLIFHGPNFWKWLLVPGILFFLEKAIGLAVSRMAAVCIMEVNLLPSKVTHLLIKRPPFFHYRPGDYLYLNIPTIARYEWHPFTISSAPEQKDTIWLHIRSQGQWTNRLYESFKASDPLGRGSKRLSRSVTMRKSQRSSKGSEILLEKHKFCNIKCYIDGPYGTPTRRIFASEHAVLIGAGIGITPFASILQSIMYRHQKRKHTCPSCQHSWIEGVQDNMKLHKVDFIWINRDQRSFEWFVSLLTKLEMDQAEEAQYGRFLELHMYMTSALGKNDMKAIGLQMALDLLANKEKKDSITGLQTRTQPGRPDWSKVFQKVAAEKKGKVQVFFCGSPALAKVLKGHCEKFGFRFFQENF
Sequence of NADPH oxidase 2 (Homo sapiens) (P04839 whole entry, looked up): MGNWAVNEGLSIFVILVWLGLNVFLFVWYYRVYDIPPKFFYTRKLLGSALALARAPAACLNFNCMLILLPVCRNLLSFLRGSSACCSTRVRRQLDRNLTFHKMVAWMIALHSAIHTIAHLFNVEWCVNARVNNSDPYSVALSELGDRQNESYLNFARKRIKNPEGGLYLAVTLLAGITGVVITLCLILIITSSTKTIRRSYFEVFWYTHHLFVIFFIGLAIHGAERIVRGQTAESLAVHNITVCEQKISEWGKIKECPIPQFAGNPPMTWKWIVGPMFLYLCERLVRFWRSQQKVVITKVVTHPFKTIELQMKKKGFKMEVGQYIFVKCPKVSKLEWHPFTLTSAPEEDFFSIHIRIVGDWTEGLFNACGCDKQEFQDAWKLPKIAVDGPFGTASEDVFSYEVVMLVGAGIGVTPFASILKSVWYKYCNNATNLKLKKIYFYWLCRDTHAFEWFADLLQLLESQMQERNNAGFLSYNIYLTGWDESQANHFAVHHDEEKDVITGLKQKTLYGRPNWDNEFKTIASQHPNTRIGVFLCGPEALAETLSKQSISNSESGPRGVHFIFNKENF

For the compound `COC(=O)CC=C[C@@H](C)[C@@H](C=NOC[C@@H](O)[C@H]1O[C@@H]2OC(C)(C)O[C@@H]2[C@H]1O)NS(=O)(=O)c1ccc(C)cc1`, the z-score in assay [1] was 0.463 (inactive); in assay [3], -0.0598 (inactive); in assay [4] it was 0.0216 (inactive); in [5] it was -0.268 (inactive); in assay [6], 0.0967 (inactive); in assay [7] it was -0.979. Moreover, the z-score in assay [8] is 0.214 (inactive); in assay [9], 0.171 (inactive); in [10] it was 0.829; in assay [11], -0.234; in assay [12], 0.531; in [13], 0.104. In addition, the z-score in assay [14] was -1.57; in assay [15] it was -0.34; in assay [16], 0.153; in assay [17], 0.158 (inactive); in assay [18], -0.15; in assay [19], -0.488. The z-score in [20] is -0.854 (inactive). In addition, in assay [2], the composite z-score was 0.165.
Consider `CCCCc1nc2c(c3c1C[C@H](C)OC3)CN(CCOc1ccccc1)CC2`, for which the z-score is 0.19 (inactive) in assay [1]; 1.3 (inactive) in [3]; -0.611 (inactive) in assay [4]; 0.128 (inactive) in assay [5]; -0.421 (inactive) in assay [6]; 1.86 in assay [7]. Besides, the z-score in [8] was -0.201 (inactive); in assay [9], 0.25 (inactive); in assay [10], 0.747; in assay [11], 1.71; in assay [12], 0.734; in assay [13], 0.681. Also, the z-score in assay [14] is 0.039; in [15], -0.657; in assay [16], 1.76; in assay [17], 0.494 (inactive); in [18], 0.539; in [19], 0.568. The z-score in assay [20] is -0.682 (inactive). Besides, in assay [2], the composite z-score was -0.0186.
As to `COc1ccc(COC(=O)NN=C2C[C@@H](O)[C@@H](O)[C@@H]3[C@@H]4C(=O)N(C5CCCCC5)C(=O)[C@@H]4CC[C@H]23)cc1`, the z-score is -1.01 (inactive) in [1]; 9.99 (active) in assay [3]; 1.51 (inactive) in [4]; 0.103 (inactive) in assay [5]; 0.549 (inactive) in assay [6]; 0.173 in assay [7]. For the same compound, the z-score is -0.248 (inactive) in assay [8]; 0.507 (inactive) in [9]; -0.712 in assay [10]; -0.574 in [11]; -1.09 in assay [12]; -0.543 in assay [13]. Also, the z-score in [14] is -1.15; in [15] it was -0.733; in assay [16], -0.895; in [17], -1.69 (inactive); in [18], 0.249; in assay [19], -0.244. Moreover, the z-score in assay [20] is 0.0299 (inactive). This compound also showed a composite z-score in [2] of -0.0611.
Regarding `CCOC(=O)[C@H](Cc1ccccc1)NC(=O)CCC1CC(OC(=O)NCc2cccc3ccccc23)CC2(CCCC(COC(=O)NCc3cccc(C(F)(F)F)c3)O2)O1` (stereo not given in full), the z-score is 0.263 (inactive) in [1]; 18.5 (active) in assay [3]; 2.83 (inactive) in assay [4]; 0.654 (inactive) in assay [5]; 0.493 (inactive) in assay [6]; -0.283 in assay [7]. The z-score is 0.402 (inactive) in [8]; 0.0385 (inactive) in [9]; -0.162 in [10]; 1.84 in assay [11]; -0.244 in assay [12]; 1.14 in assay [13]. For the same compound, the z-score in [14] is -0.709; in assay [15] it was 0.607; in assay [16], 3.94; in assay [17], 0.918 (inactive); in assay [18], -0.284; in assay [19], -0.868. Moreover, in assay [20], the z-score is -0.106 (inactive). Further, the composite z-score in assay [2] is -0.0984.
`COC(=O)CC=C[C@@H](C)[C@H](OCc1cccc(-c2ccccc2)c1)C1CCCCC1`: the z-score is -0.249 (inactive) in assay [1]; 1.56 (inactive) in [3]; 1.02 (inactive) in [4]; 0.0674 (inactive) in assay [5]; 0.367 (inactive) in [6]; -0.484 in assay [7]. In addition, the z-score in [8] was -0.491 (inactive); in assay [9] it was 0.228 (inactive); in [10] it was -0.471; in assay [11], 0.687; in assay [12] it was -0.328; in [13], -0.0634. Moreover, the z-score in assay [14] was -1.92; in assay [15] it was -0.771; in [16], -0.579; in assay [17], 0.57 (inactive); in assay [18] it was -0.165; in assay [19] it was -0.172. In addition, in assay [20], the z-score is 0.2 (inactive). Moreover, the composite z-score in [2] was -0.289.
